Shown are actives, neighbours in structure and some others; about 2.4% of the full set was active somewhere.
D2 ag-1: activates the human D2 dopamine receptor | P14416 | DiscoveRx PathHunter D2 beta-arrestin, luminescence, 90 min; 100% = 57 uM dopamine signal | activation, % (test concentration not listed) | hit rate 0.084% among 360,000 | AID 624465; in the data active means activation above about 40%; inconclusive means between about 15% and that limit
Target sequence (P14416 whole entry, looked up): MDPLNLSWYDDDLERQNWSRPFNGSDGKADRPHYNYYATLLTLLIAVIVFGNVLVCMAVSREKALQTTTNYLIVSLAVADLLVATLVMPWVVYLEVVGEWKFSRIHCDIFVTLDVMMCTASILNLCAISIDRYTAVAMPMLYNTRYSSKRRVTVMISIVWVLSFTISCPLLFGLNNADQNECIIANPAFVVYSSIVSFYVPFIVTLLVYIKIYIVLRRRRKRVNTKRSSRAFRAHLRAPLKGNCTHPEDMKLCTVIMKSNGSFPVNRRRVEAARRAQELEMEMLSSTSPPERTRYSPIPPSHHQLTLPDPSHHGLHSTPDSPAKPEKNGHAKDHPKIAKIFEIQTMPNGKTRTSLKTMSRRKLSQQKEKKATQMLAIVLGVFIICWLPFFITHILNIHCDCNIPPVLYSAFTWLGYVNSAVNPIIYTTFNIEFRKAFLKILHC
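DiscoveRx PathHunter D2 beta-arrestin cells (2,100/well) attached overnight, then compound-stimulated 90 min at 37 C in HBSS/10 mM HEPES/0.1% Tween-20 buffer; beta-galactosidase complementation read by luminescence after 1 h at ambient temperature. Dopamine 57 uM final (EC100) as control.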
D2 PAM-1: D2 dopamine receptor (human) potentiation | P14416 | HEK293 T-REx D2, calcium flux, EC20 dopamine potentiation | potentiation, % at 10 µM | hit rate 0.34% among 340,000 | AID 485347;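 active means potentiation over 3 SD above the plate norm, cut at about 30% in these data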; further: 0% is about no effect
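Primary screen. Calcium kinetics in induced HEK293 T-REx D2 cells: compound pre-addition 180 s, EC20 dopamine, 180 s more.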
D2 PAM-2: potentiates the human D2 dopamine receptor allosterically; DiscoveRx D2 beta-arrestin cells, luminescence, 90 min; 100% = 57 uM dopamine signal; potentiation, % (concentration not given with the values); hit rate 0.23% among 360,000; AID 624464; in the data active means potentiation above about 50%; inconclusive means mostly about 30% to 49%
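PathHunter D2 cells, attached overnight at 37 deg C, received compound in DMSO plus dopamine at EC20 (50 nM final) for 90 min at 37 deg C. Beta-arrestin recruitment was read as luminescence after 1 h with detection reagent at ambient temperature.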
D2 ag-2: activates the human D2 dopamine receptor | P14416 | HEK293 T-REx D2 cells, calcium flux agonist mode | activation, % at 2 µM | hit rate 0.53% among 340,000;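 active means activation over 3 SD above normal in the single-dose calcium agonist read, cut at about 30% in these data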; further: 0% is about no effect
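In this primary screen, compounds producing a positive calcium signal within 180 s of addition to tetracycline-induced, force-coupled HEK293 Trex D2 cells are flagged; cells are dye-loaded with a no-wash calcium kit beforehand.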
D2 antagonist: antagonizes the human D2 dopamine receptor; P14416; inhibition, % at 10 µM; hit rate 2% among 340,000; HEK293 TREx D2 cells, calcium flux, dopamine EC80; AID 485344; in the data active means inhibition above about 30%; inactive means below that, where a call was filed; further: 0% is about no effect
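Cells plated overnight at 30 C with tetracycline; no-wash calcium dye, 30–90 min RT; 10 s baseline; compound pinned; 180 s read; EC80 dopamine added; another 180 s read.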
An asterisk follows results filed as active; ? = inconclusive; . = no result shown.

SMILES	D2 ag-1	D2 PAM-1	D2 PAM-2	D2 ag-2	D2 antagonist
COc1ccc(CNC(=O)c2cc3sccc3n2C)cc1	.	14	.	0	.
COc1ccccc1CCNC(=O)C(=O)NCC1OCCN1C(=O)c1ccc(Cl)cc1 (stereo not drawn)	-1	1	-3	-1	8
O=C1CCCC/C1=C/Nc1cccc(C(F)(F)F)c1	-2	0	-3	0	34*
COc1ccc(CN2C3CCC2CC(NC(=O)c2cccc(F)c2)C3)cc1 (stereo not drawn)	0	-26	-2	0	81*
CC(C)CN(c1ccccc1)S(=O)(=O)c1nnc(NC(=O)c2ccco2)s1	-2	5	-30	0	68*
Cc1cc(C)cc(N2C(=O)C3C4C=CC(C4)C3C2=O)c1 (stereo not drawn)	0	37*	12	.	.
CCCn1c(=O)c2sccc2n2c(CCCC(=O)NCCc3ccc(Cl)cc3)nnc12	.	1	.	-1	.
CC1(NC(=O)c2cccc(S(=O)(=O)N3CCCc4ccccc43)c2)CCS(=O)(=O)C1 (stereo not drawn)	-1	-1	10	0	-40
CCOc1ccc(-c2nnc3n2N=C(c2ccc(OC)cc2)CS3)cc1	1	9	-2	1	19
Cc1ccc(S(=O)(=O)CCC(=O)OCC(=O)NCCc2ccccc2)cc1	-5	6	-1	0	-19
Cn1cnc(S(=O)(=O)N2CCCC(C(=O)NCc3ccc(Cl)cc3)C2)c1 (stereo not drawn)	.	1	.	0	.
Cc1c(C(=O)NC2CCN(Cc3ccccc3)C2)oc2ccc(Br)cc12 (stereo not drawn)	2	-25	-20	-1	38*
COc1ccc(C(=O)c2cn(Cc3ccc(C)cc3)c3cc4c(cc3c2=O)OCO4)cc1	.	-2	.	0	.
COc1cc(C(=O)O)nc2ccc([N+](=O)[O-])cc12	4	2	-1	2	38*
CN(C)CCCOc1cccc(Cl)c1	-1	-17	-13	-1	-13
Cn1c(C(=O)NCCN2CCc3ccccc3C2)cc2c(=O)n(C)c3ccccc3c21	5	-22	-6	-2	48*
O=C(Cn1nc2n(c1=O)-c1ccccc1SC2)N/N=C/c1cccs1	-3	-21	-20	0	41*
CCCn1c(N)c(NCCN2CCOCC2)c(=O)n(CC(=O)NCc2ccccc2)c1=O	-3	3	-1	1	33*
O=C(Nc1ccccc1)N1CCCc2ccccc21	-2	47*	18	-1	-15
CCOC(=O)N1CCN(C(=O)c2cccc(N3C(=O)NC4CC3(C)Oc3ccc(Cl)cc34)c2)CC1 (stereo not drawn)	-4	3	-3	0	22
CC1CC(C)CN(CCCNC(=O)c2ccc3c(c2)NC(=O)CS3)C1 (stereo not drawn)	-1	-8	-30	0	48*
Cc1ccc(N2CC(NC(=O)/C=C\c3ccc4c(c3)OCO4)CC2=O)cc1 (stereo not drawn)	.	-8	.	0	.
COc1ccc(C(=O)O/N=C(\N)Cc2ccc(Cl)cc2)cc1OC	13	-5	164*	0	13
CCOC(=O)c1sc2nc(C)nc(SCC(=O)NC3CCS(=O)(=O)C3)c2c1C (stereo not drawn)	3	42*	-8	-1	-17
O=C(CCn1c(=O)oc2ccccc21)Nc1cccc(Cl)c1	-3	0	-9	-1	9
SMILES	D2 ag-1	D2 PAM-1	D2 PAM-2	D2 ag-2	D2 antagonist
COCCCNC(=S)NC1CC2CCCC(C1)N2Cc1ccco1 (stereo not drawn)	-1	-16	-25	0	-16
O=C(NCC(c1ccc2c(c1)OCO2)N1CCOCC1)c1c(F)cccc1F (stereo not drawn)	.	-5	.	.	.
CCOC(=O)c1cccc(Nc2ncnc3ccccc23)c1	1	34*	-7	1	14
CCCN(C#N)c1nc(NCC)nc(NC(C)C)n1	1	4	-14	-2	5
C[C@H]1CN([C@@H](C)CO)C(=O)CCCn2cc(nn2)CO[C@@H]1CN(C)C(=O)Nc1ccccc1F	5	.	5	.	.
CCC12CCCN3CCc4c(n(c5ccccc45)C(O)(C(=O)OC)C1)C32 (stereo not drawn)	5	-30	-6	0	51*
O=C(N/N=C/c1ccc(OC(F)F)cc1)C1=COCCO1	-3	-8	-8	2	-24
COc1ccccc1Cc1c(C2CCCCC2)nc2ccc(Br)cn12	-5	.	-15	.	.
CS(=O)(=O)c1ccc(S(=O)(=O)N2CCC(CO)(CCCc3ccccc3)CC2)cc1	-3	-7	-3	-2	-5
COc1ccc(Cn2nnnc2C(C(C)C)N2CCN(c3ccccc3OC)CC2)cc1 (stereo not drawn)	-1	-9	-4	0	53*
CCCC[n+]1ccn(C2=C([O-])c3ccccc3C(=O)/C2=N\S(=O)(=O)c2ccc(Cl)cc2)c1	2	5	7	-1	34*
CCOc1ccccc1CN1CCN(C/C=C/c2ccc(OC)cc2)CC1CCO (stereo not drawn)	-4	-22	-7	4	34*
CCOc1ccc(-c2c(C)nn3c(C)c(C(=O)NCCc4ccccc4)cnc23)cc1OCC	.	-2	.	2	.
COc1ccc(Nc2oc(-c3cccs3)nc2C#N)cc1	8	11	62*	0	-8
N#CC1(NC(=O)COC(=O)C2=COCCO2)CCCCC1	-5	3	-4	0	50*
COc1ccccc1CNCC(=O)NCc1ccc(C)cc1	-2	-26	-27	0	52*
COc1ccccc1C(=O)N/N=C/C(C)=C/c1ccccc1	3	-13	-29	0	75*
CCc1nnc(SCc2ccc(OC)cc2)c2cc3sc(C)cc3n12	.	-4	.	1	.
O=c1[nH]c(NNC(=S)NC2CCCCC2)nc2c1C1(CCCC1)Cc1ccccc1-2	-1	14	-2	-2	38*
Cc1ccccc1Nc1nc(N)nc(COC(=O)CCS(=O)(=O)c2ccccc2)n1	1	-13	-4	2	32*
O=C(NN1CCOCC1)c1ccccc1Br	-2	33*	-2	1	11
O=C(Nc1cccc(Cl)c1)c1ccc(NCCCN2CCOCC2)c([N+](=O)[O-])c1	-2	3	-34	-2	-10
CC(=O)N1c2ccc(S(=O)(=O)N3CCCCCC3)cc2CC1C(=O)NCc1ccccc1F (stereo not drawn)	.	6	.	0	.
O=C(c1cc(S(=O)(=O)N2CCCC2)c[nH]1)N1CCN(c2cccc(Cl)c2)CC1	.	1	.	0	.
COc1cccc(OC)c1Oc1ccc(C(F)(F)F)cn1	2	9	-5	0	66*

Source: PubChem (National Center for Advancing Translational Sciences (NCATS))
